# Screens from PubChem BioAssay.
# The list is not random: actives were taken first. Their share in the collection is about 0.77%.
# RGS12 GoLoco inh-1: inhibitors of human Gai1-RGS12 GoLoco interaction (red fluorophore) | P63096 | Gai1:RGS12 GoLoco peptide FP, rhodamine, 10 min | Potency, µM (series often up to 61.6 µM), without a hit: at the highest dose activity, negative = inhibition, hits mostly inhibitors | 0.44% of 230,000 active; active means well fitted inhibition curve with a large enough effect, not every such curve was filed as active; inactive means no such curve, though single readings can be large or run the other way; further: potency means the concentration at half of the fitted maximal effect; on the % scale 0 is the no-effect control and ±100 the full control effect; nearly all actives have a fitted effect of over 30% in size
# Target sequence (P63096 whole entry, looked up): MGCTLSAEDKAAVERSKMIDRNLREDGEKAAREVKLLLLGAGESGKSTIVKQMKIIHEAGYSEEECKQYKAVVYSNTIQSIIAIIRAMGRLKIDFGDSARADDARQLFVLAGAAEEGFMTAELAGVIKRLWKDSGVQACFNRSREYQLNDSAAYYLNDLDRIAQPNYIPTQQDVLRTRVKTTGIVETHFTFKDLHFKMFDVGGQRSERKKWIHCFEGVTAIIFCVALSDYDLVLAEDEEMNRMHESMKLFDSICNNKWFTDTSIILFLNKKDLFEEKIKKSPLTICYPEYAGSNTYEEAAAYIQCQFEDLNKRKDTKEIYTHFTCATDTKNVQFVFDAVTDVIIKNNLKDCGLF
# Vif-A3F inh: Vif-A3F binding inhibition; HeLa A3F-eYFP + Vif (tagged APOBEC3F with the HIV-1 protein that degrades it), YFP fluorescence increase; Potency, µM (titrated, usually from 46.1 µM), without a hit: top-dose activity, negative = active; 0.2% of 390,000 active; further: potency means the concentration at half of the fitted maximal effect; % of control where 0% means no effect; nearly all actives have a fitted effect of over 65% in size
#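 HeLa cells stably expressing A3F-eYFP plus Vif, plated and incubated overnight at 37 deg C, then exposed to compounds overnight at 37 deg C. Blocked degradation read as raised yellow fluorescence (Ex 488/Em 500-530).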
# IL2 activator: IL-2 activation; IL-2 activation reporter assay, cell-based qHTS; stimulated with anti-CD3/CD4/CD28 beads; in transgenic mouse T cells; activation, % (series mostly up to about 46 µM); 0.065% of 360,000 active; AID 652025; in the data active means activation above about 50%; inconclusive means mostly about 30% to 49%; further: 0% is about no effect
#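 Unstimulated transgenic mouse T cells; 60-min compound exposure; bead-based TCR/CD4/CD28 stimulation; 18 h culture, 37 degrees C; dual fluorescence (EGFP, DsRed) plate cytometry.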
# PKM2 act: increases activity of human pyruvate kinase M2 | AID 1631 | 0.34% of 260,000 active | purified PKM2, Kinase-Glo ATP luminescence, activation; response scale: 0% is enzyme alone, no compound | Potency, µM (series often up to 57.5 µM), for inactives: at the highest dose activation, most hits filed as activators; further: potency means the concentration at half of the fitted maximal effect; on the % scale 0 is the no-effect control and ±100 the full control effect; nearly all actives have a fitted effect of over 55% in size
#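 Kinase-Glo luminescence reports ATP generated from ADP (0.1 mM) and PEP (0.5 mM) by purified hPK-M2 after 1 h at room temperature, pH 7.2 imidazole buffer; intermediate enzyme activity allows detecting inhibitors and activators.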
# Vif-A3G inh: inhibitors of Vif-APOBEC3G interaction | Q9HC16 | HeLa A3G-eYFP + Vif (tagged APOBEC3G with the HIV-1 protein that degrades it), YFP fluorescence, overnight | Potency, µM (top dose mostly 46.1 µM), without a hit: at the highest dose activity, negative = active, usual class: inhibitors | 0.076% of 410,000 active; further: potency means the concentration at half of the fitted maximal effect; on the % scale 0 is the no-effect control and ±100 the full control effect; nearly all actives have a fitted effect of over 60% in size
#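 Read-out is eYFP fluorescence (Ex 488/Em 500-530) from Vif-expressing HeLa A3G-eYFP cells; more signal means A3G escaped Vif-mediated degradation. Cells plated overnight, compound pinned in, incubated overnight at 37 deg C.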
# KAT2A inh: GCN5L2 (KAT2A) acetyltransferase inhibition; Potency, µM (top dose mostly 58.9 µM), without a hit: top-dose activity change, negative = inhibition, hits mostly inhibitors; GCN5L2 HAT assay, ThioGlo1 CoA-SH fluorescence; 0.21% of 390,000 active; further: potency means the concentration at half of the fitted maximal effect; on the % scale 0 is the no-effect control and ±100 the full control effect
#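 GCN5L2 (20nM final) in 50mM HEPES, 0.1mM EDTA pH 7.5, 0.01% Tween-20 was preincubated 15 min at room temperature with compound, then given ThioGlo1 (50uM), H3(1-25) peptide (75uM) and acetyl-CoA (70uM); CoA-thiol fluorescence (Ex340/Em540) was read at 0 and 20 min.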
# RGS12 GoLoco inh-2: RGS12 (human) GoLoco motif inhibition, red FP. Gai1/rhodamine-RGS12 GoLoco peptide fluorescence polarization. AID 2390. shares compounds with RGS12 GoLoco inh-1. 50% of 110 active. Potency, µM (series often up to 57.1 µM), inactives show at the highest dose activity, negative = inhibition, actives largely listed as inhibitors
# Numbers without * were called inactive; ? = inconclusive; . = no result given; ! = not confirmed by another sample; [ ] = another dose, or the depositor's remark. Unless noted, the call rests on the fitted dose curve; in most records, active means well fitted curve in the direction sought with a large enough effect; inconclusive means small, poorly fitted or top-dose-only effect, or another doubt; inactive means no such curve, though single readings can be large; an effect the other way counts as inactive or inconclusive.
SMILES,RGS12 GoLoco inh-1,Vif-A3F inh,IL2 activator,PKM2 act,Vif-A3G inh,KAT2A inh,others
C=CCc1cc(/C=N\NC(=O)CSc2nnc(CCCc3ccc(OC)c(C)c3)o2)cc(OC)c1O,14µM*,-1%,-2,-1%,1%,0%,RGS12 GoLoco inh-2=?
COc1cc2c3nnc(-c4ccc(F)cc4)c-3cn(Cc3ccc(F)cc3)c2cc1OC,45%,?,?,-14%,?,-18%,
Cc1ccc(S(=O)(=O)C=CS(=O)(=O)c2ccc(C)cc2)cc1,.,2%,-2,.,?,.,
CCn1c(SCC(=O)N(C(C)C)C(C)C)nnc1-c1cc2ccccc2cc1O,3.2µM*,6%,-1,1%,0%,-5%,RGS12 GoLoco inh-2=?
COc1ccccc1C(=O)N(C)CC(=O)Nc1ccc(N2CCOCC2)cc1,.,-1%,-1,.,0%,2%,
Cc1cc(C)c2c(=O)n(CC(=O)Nc3ccc(Br)c(C)c3)sc2n1,-26%,6%,-1,?,.,?,RGS12 GoLoco inh-2=-14%
Cc1ccc(Nc2nc(=O)c3cccnc3s2)cc1,7%,-3%,-2,-2%,-4%,-3%,
CCC(=O)Nc1ccc(-c2nnc(SCC(=O)NCC3CCCO3)n2C)cc1 (centres undefined),-6%,7%,-2,-2%,-4%,-1%,RGS12 GoLoco inh-2=12%
CO/N=C(/C(=O)N[C@H]1C(=O)N2C(C(=O)O)=C(COC(C)=O)CSC12)c1csc(N)n1 (some centres undefined),7.9µM*,.,.,.,.,-5%,RGS12 GoLoco inh-2=3%
Cc1cc(C)n2nc(SCc3cc(=O)oc4cc(C)c(C)cc34)nc2n1,-15%,.,.,-9%,.,-1%,
Cc1[nH]c(=O)cc2ccccc12,8.9µM*,3%,1,0%,-1%,16%,
Cc1sc(C(C2C(=O)CC(C)(C)CC2=O)C2C(=O)CC(C)(C)CC2=O)cc1[N+](=O)[O-],12%,3%,-1,18µM*,?,0%,
CCN1C(=O)[C@H]2[C@H]3CN=C(SC)N3[C@@](C)(C(=O)OC)[C@H]2C1=O,.,-4%,2,.,-1%,.,
O=C1N=C(N2CCOCC2)S/C1=C/c1ccc(-c2ccc(F)cc2)o1,9%,?,1,2%,10%,22µM*,
O=C(Nc1cccc(Nc2cc(Nc3cccc(C(F)(F)F)c3)ncn2)c1)C1CC1,.,.,.,.,.,.,RGS12 GoLoco inh-2=6%
CCOC(=O)c1c(S(=O)(=O)NCC(=O)Nc2ccccc2)c(C)n(C)c1C,.,-2%,0,.,-1%,-5%,
O=C(CSc1nnc(-c2ccccc2)n1-c1ccccc1)NCc1ccco1,-7%,-7%,1,7%,1%,2%,RGS12 GoLoco inh-2=7%
O=C(CN1C(=O)c2cccc3cccc1c23)NCc1cccnc1,10%,-1%,1,-2%,1%,32µM*,
Cc1cc(/C=C2\SC(=S)N(C)C2=O)c(C)n1-c1ccc(O)cc1,22%,25µM*,-1,1%,?,-2%,
CCCCn1c(=O)[nH]c2nc3cc(NC(C)=O)ccc3nc2c1=O,10%,-14%,0,-10%,1%,-21%,RGS12 GoLoco inh-2=77%
CN=C1N[C@H](c2ccccc2)N(c2ccccc2)S1,5.6µM*,.,.,.,1%,?,RGS12 GoLoco inh-2=13µM*
CC(C)Cn1c(N)c(C(=O)CSc2nncs2)c(=O)n(C)c1=O,.,-7%,1,.,-4%,1%,
Cc1cc(C)c2c(=O)n(CC(=O)Nc3cccc(Cl)c3C)sc2n1,4µM*,0%,-4,3.2µM*,-15%,?,RGS12 GoLoco inh-2=14µM*
NC(=O)NC1NC(=O)NC1=O (centres undefined),18µM*!,2%,0,-1%,-1%,11%,RGS12 GoLoco inh-2=?
O=C(CSCc1ccccc1)N/N=C/c1ccc(OCC(=O)N2CCCCC2)cc1,-5%,-16%,0,1%,-5%,-1%,RGS12 GoLoco inh-2=6%
Cc1n(CC(O)COCc2ccccc2)c2ccccc2[n+]1C (centres undefined),8.9µM*,7%,-3,-4%,0%,-6%,RGS12 GoLoco inh-2=13µM*
Cc1ccc(C(C)(C)C)c(OCCOCCN2CCCC2)c1,6%,-6%,1,-3%,-1%,-1%,
